# Results reported in PMC7862700, “An all-to-all approach to the identification of sequence-specific readers for epigenetic DNA modifications on cytosine”.
# Columns and labels:
# Assay in all cases: DAPPL (digital affinity profiling via proximity ligation, sequencing); 10 mM Tris-HCl pH 7.5, 50 mM NaCl, 1 mM DTT, 4% glycerol, room temperature, 30 min; GST-TFs on glutathione beads, 16-mer random dsDNA library, 0.1% formaldehyde crosslink after washing; high values mean tight binding
# FEV = biological target: T1, FEV (Homo sapiens, UniProt Q99581 1-238); settings: protein: recombinant; tags: N-terminal GST; dsDNA, one strand shown
# T1 sequence: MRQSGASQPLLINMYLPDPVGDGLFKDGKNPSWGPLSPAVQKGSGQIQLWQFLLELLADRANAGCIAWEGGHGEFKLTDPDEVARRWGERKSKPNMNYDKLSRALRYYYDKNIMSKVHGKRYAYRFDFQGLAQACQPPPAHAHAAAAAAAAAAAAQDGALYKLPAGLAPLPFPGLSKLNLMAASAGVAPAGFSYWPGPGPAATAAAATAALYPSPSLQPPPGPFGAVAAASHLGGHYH
# Outline: (§1)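 Human transcription factors fused to GST were expressed in yeast, captured on glutathione beads, given DNA barcodes and pooled with a GST-only negative control. Pools were incubated with 200 nmole of a 16-mer random double-stranded DNA library in Tris/NaCl/DTT/glycerol buffer at room temperature for 30 min. They were then washed, crosslinked with 0.1% formaldehyde, proximity-ligated (BsaI/T4 ligase, 1 h, 37 °C), PCR-amplified and sequenced on an Illumina NextSeq500. Binding signal is each 6-mer's read frequency for a factor divided by its frequency for the GST control.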
# ETV5 = ETV5 (Homo sapiens, UniProt P41161 1-510); settings: protein: recombinant; tags: N-terminal GST; dsDNA, one strand shown
# Outline: as §1
# HSF1 = HSF1 (Homo sapiens, UniProt Q00613 1-529); settings: protein: recombinant; tags: N-terminal GST; chain copies: 3; dsDNA, one strand shown
# Outline: as §1
# SPIC = biological target: T2, SPIC (Homo sapiens, UniProt Q8N5J4 1-248); settings: protein: recombinant; tags: N-terminal GST; dsDNA, one strand shown
# T2 sequence: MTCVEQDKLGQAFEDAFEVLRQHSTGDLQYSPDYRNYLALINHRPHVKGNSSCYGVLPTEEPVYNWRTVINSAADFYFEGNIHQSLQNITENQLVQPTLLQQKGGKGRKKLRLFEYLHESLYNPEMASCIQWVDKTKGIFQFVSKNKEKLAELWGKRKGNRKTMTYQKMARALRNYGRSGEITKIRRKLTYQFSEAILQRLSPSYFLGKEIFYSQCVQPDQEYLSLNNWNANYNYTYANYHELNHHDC
# Outline: as §1
# ELF4 = ELF4 (Homo sapiens, UniProt Q99607 1-663); settings: protein: recombinant; tags: N-terminal GST; dsDNA, one strand shown
# Outline: as §1
# ELK4 = biological target: T3, ELK4 (Homo sapiens, UniProt P28324-2 1-405); settings: protein: recombinant; tags: N-terminal GST; dsDNA, one strand shown
# T3 sequence: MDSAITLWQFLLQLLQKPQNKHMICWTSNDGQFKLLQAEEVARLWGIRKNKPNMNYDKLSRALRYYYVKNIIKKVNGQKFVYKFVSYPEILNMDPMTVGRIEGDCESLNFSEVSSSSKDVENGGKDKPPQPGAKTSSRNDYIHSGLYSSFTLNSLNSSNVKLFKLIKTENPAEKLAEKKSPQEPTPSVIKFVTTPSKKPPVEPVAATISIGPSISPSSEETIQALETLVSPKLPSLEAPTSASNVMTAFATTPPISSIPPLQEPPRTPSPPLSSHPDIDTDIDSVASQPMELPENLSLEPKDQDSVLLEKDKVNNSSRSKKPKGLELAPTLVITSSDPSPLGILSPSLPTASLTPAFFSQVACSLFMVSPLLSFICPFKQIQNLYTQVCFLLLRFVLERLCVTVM
# Outline: as §1
# ETV2 = biological target: T4, ETV2 (Homo sapiens, UniProt O00321 1-342); settings: protein: recombinant; tags: N-terminal GST; dsDNA, one strand shown
# T4 sequence: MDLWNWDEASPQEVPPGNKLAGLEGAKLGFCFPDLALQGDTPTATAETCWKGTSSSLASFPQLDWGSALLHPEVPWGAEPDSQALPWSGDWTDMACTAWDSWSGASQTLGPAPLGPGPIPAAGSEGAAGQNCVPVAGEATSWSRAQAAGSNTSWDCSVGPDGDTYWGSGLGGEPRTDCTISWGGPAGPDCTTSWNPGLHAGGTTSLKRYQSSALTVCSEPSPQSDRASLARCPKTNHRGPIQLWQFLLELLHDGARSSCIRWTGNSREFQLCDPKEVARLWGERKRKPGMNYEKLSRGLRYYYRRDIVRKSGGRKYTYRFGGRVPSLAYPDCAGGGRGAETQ
# Outline: as §1
# ELF3 = biological target: T5, ELF3 (Homo sapiens, UniProt P78545 1-371); settings: protein: recombinant; tags: N-terminal GST; dsDNA, one strand shown
# T5 sequence: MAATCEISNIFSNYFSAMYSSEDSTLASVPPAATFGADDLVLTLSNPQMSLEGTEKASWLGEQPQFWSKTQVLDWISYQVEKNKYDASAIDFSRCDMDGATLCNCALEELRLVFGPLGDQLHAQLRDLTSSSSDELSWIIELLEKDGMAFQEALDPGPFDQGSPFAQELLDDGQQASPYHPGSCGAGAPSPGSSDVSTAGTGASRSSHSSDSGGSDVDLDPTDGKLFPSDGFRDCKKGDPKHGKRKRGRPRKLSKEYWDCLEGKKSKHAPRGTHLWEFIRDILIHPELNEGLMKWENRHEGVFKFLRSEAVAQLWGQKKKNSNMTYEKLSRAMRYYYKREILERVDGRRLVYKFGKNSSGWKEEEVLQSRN
# Outline: as §1
# CRX = CRX (Homo sapiens, UniProt O43186 1-299); settings: protein: recombinant; tags: N-terminal GST; dsDNA, one strand shown
# Outline: as §1
# ETV1 = ETV1 (Homo sapiens, UniProt P50549 1-477); settings: protein: recombinant; tags: N-terminal GST; dsDNA, one strand shown
# Outline: as §1
# ERF = biological target: T6, ERF (Homo sapiens, UniProt P50548 1-548); settings: protein: recombinant; tags: N-terminal GST; dsDNA, one strand shown
# T6 sequence: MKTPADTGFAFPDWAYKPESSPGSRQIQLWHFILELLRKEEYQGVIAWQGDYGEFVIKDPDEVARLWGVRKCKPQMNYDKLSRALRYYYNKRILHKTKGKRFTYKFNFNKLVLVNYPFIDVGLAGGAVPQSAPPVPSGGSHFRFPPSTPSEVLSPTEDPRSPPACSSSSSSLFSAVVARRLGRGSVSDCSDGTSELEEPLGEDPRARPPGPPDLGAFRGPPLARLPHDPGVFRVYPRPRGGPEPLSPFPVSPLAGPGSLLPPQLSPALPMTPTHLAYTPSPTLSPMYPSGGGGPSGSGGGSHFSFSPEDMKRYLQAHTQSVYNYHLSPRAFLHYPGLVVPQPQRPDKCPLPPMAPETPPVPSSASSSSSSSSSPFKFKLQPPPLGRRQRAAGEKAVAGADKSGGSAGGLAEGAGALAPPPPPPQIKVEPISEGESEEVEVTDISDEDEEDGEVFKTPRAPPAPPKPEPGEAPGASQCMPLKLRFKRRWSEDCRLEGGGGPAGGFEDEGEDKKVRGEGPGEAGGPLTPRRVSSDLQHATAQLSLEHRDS
# Outline: as §1
# ETV3L = biological target: T7, ETV3L (Homo sapiens, UniProt Q6ZN32 1-361); settings: protein: recombinant; tags: N-terminal GST; dsDNA, one strand shown
# T7 sequence: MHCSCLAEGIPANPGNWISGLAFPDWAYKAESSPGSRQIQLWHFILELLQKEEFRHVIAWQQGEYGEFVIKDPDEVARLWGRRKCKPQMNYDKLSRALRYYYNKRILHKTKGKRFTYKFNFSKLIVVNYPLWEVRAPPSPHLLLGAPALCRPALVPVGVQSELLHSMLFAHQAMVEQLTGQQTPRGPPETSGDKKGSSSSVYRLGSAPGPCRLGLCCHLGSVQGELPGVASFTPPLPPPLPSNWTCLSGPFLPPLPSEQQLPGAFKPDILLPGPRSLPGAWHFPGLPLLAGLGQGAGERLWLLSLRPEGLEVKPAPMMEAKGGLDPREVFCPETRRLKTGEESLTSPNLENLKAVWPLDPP
# Outline: as §1
# ETS2 = biological target: T8, ETS2 (Homo sapiens, UniProt P15036 1-469); settings: protein: recombinant; tags: N-terminal GST; dsDNA, one strand shown
# T8 sequence: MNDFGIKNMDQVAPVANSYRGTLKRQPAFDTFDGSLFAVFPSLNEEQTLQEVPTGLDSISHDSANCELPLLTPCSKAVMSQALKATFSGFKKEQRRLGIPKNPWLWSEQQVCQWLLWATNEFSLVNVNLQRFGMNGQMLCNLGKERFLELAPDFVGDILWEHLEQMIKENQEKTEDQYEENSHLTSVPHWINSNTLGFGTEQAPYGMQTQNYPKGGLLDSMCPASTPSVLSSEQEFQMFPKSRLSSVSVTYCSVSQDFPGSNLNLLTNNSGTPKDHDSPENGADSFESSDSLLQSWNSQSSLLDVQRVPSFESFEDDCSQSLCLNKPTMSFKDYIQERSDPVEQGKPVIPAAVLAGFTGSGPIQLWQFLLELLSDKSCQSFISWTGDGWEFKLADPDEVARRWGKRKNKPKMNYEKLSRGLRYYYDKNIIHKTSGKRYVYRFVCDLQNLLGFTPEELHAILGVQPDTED
# Outline: as §1
# SPDEF = biological target: T9, SPDEF (Homo sapiens, UniProt O95238 1-335); settings: protein: recombinant; tags: N-terminal GST; dsDNA, one strand shown
# T9 sequence: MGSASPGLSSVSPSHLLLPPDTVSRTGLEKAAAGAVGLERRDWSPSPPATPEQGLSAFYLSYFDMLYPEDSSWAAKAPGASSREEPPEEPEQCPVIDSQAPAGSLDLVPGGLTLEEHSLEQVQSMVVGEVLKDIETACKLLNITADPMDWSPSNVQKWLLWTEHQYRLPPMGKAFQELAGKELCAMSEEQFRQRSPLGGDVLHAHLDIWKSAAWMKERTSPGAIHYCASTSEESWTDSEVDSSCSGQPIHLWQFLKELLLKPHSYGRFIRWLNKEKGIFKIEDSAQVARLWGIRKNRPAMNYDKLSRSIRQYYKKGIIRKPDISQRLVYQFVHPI
# Outline: as §1
# ETV7 = biological target: T10, ETV7 (Homo sapiens, UniProt Q9Y603 1-341); settings: protein: recombinant; tags: N-terminal GST; dsDNA, one strand shown
# T10 sequence: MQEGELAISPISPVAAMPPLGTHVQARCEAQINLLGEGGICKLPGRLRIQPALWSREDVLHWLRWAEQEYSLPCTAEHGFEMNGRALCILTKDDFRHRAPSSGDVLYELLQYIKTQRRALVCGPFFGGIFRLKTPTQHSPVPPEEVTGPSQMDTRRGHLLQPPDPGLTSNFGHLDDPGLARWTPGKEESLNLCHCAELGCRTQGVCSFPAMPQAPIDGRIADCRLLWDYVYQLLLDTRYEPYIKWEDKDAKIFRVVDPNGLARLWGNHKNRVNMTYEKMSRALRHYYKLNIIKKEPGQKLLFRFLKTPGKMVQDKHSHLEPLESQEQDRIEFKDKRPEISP
# Outline: as §1
# ELF5 = biological target: T11, ELF5 (Homo sapiens, UniProt Q9UKW6-2 1-255); settings: protein: recombinant; tags: N-terminal GST; dsDNA, one strand shown
# T11 sequence: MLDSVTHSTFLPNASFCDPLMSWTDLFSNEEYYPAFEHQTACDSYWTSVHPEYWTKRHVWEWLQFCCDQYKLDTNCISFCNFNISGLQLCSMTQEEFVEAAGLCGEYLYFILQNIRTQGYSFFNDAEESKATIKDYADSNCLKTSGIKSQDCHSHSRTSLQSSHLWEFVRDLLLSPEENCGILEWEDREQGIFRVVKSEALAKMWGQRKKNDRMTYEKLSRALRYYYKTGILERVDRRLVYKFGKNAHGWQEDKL
# Outline: as §1
# ETV3 = biological target: T12, ETV3 (Homo sapiens, UniProt P41162-2 1-143); settings: protein: recombinant; tags: N-terminal GST; dsDNA, one strand shown
# T12 sequence: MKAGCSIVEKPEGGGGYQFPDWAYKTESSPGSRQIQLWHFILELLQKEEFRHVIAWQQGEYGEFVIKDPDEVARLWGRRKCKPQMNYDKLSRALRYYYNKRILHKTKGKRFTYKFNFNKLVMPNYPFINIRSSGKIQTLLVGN
# Outline: as §1
# ETV6 = ETV6 (Homo sapiens, UniProt P41212 1-452); settings: protein: recombinant; tags: N-terminal GST; dsDNA, one strand shown
# Outline: as §1
# CRX, sequence (O43186 whole entry): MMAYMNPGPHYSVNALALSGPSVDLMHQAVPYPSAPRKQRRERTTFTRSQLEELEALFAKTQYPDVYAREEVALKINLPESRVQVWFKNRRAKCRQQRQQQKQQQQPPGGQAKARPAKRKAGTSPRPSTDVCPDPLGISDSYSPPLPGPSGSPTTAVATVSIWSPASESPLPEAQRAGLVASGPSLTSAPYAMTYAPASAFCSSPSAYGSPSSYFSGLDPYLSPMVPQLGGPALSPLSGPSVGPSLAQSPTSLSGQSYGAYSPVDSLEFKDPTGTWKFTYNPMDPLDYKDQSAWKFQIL
# ETV6, sequence (P41212 whole entry): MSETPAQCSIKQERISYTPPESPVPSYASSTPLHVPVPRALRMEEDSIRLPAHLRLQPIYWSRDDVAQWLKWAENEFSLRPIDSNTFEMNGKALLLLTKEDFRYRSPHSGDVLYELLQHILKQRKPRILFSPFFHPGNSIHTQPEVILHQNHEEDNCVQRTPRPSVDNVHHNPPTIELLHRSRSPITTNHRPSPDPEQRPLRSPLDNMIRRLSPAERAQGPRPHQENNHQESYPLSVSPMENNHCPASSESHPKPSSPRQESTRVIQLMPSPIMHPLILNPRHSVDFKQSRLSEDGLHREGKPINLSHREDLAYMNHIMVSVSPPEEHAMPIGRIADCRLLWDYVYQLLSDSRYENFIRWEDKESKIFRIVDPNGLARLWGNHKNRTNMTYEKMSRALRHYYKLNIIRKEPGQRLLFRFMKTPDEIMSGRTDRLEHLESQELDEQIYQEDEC
# ETV1, sequence (P50549 whole entry): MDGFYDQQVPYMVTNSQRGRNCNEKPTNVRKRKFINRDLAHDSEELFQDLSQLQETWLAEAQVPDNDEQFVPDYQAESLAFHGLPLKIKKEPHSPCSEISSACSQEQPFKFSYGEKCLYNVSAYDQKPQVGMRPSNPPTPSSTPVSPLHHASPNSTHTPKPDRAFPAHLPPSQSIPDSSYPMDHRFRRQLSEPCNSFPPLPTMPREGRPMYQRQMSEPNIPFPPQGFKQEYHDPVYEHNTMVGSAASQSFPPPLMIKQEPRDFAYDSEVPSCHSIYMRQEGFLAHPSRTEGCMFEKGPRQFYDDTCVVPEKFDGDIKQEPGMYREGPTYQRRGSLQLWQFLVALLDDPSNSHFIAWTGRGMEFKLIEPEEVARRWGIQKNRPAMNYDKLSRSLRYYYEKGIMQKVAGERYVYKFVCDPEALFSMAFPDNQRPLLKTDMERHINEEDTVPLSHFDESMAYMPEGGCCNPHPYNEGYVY
# ELF4, sequence (Q99607 whole entry): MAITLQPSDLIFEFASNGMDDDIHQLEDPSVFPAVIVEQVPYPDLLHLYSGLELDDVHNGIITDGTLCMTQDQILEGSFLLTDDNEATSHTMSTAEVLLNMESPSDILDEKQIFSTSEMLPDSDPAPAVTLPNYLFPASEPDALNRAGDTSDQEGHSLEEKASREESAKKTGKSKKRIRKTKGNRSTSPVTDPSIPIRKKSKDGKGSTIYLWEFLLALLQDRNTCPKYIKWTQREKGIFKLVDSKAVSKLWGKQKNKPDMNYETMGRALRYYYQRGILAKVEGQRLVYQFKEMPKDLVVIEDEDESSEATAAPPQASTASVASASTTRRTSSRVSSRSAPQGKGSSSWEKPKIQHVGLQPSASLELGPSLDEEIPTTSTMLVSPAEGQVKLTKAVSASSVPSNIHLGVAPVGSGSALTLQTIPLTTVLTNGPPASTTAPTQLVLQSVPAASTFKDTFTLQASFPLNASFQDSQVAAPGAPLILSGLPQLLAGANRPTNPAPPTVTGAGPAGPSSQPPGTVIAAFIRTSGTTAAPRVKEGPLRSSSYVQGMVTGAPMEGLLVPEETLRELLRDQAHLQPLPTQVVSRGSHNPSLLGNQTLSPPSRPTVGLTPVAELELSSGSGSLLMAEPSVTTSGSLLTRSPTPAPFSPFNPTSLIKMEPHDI
# HSF1, sequence (Q00613 whole entry): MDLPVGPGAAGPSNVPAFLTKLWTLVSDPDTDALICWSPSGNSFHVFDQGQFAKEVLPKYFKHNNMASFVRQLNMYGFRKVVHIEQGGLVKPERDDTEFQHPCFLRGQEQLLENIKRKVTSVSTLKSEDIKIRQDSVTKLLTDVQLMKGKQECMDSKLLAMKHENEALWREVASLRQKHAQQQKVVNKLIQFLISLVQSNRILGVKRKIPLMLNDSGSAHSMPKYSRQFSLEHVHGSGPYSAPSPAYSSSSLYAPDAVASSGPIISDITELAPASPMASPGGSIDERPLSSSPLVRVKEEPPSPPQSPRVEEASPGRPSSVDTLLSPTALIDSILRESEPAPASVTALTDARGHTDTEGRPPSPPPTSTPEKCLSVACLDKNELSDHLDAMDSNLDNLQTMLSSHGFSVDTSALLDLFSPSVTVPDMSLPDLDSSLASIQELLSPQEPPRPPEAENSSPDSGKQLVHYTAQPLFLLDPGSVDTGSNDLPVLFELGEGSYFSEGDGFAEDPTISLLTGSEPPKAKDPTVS
# ETV5, sequence (P41161 whole entry): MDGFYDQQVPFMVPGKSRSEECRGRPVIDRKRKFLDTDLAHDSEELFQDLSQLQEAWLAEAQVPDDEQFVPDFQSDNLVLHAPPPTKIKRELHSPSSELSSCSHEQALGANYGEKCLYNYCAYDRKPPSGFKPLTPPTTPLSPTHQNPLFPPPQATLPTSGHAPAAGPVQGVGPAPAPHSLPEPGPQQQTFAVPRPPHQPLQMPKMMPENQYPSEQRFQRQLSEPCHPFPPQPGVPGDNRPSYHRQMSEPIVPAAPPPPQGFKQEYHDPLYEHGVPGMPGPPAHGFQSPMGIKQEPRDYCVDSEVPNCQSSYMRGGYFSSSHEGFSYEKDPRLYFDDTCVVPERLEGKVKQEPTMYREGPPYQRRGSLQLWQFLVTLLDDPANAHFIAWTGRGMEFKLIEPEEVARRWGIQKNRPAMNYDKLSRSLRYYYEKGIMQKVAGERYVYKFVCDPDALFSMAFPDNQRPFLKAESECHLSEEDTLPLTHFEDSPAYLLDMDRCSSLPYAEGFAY
sequence,measurement,setting,value
TTCCGA,binding signal,FEV,"1.81 fold enrichment (6-mer frequency, TF over GST control)"
same,binding signal,ETV5,"1.57 fold enrichment (6-mer frequency, TF over GST control)"
same,binding signal,HSF1,"1.35 fold enrichment (6-mer frequency, TF over GST control)"
same,binding signal,SPIC,"1.61 fold enrichment (6-mer frequency, TF over GST control)"
same,binding signal,ELF4,"1.44 fold enrichment (6-mer frequency, TF over GST control)"
same,binding signal,ELK4,"1.46 fold enrichment (6-mer frequency, TF over GST control)"
same,binding signal,ETV2,"1.7 fold enrichment (6-mer frequency, TF over GST control)"
same,binding signal,ELF3,"1.5 fold enrichment (6-mer frequency, TF over GST control)"
same,binding signal,CRX,"1.19 fold enrichment (6-mer frequency, TF over GST control)"
same,binding signal,ETV1,"1.63 fold enrichment (6-mer frequency, TF over GST control)"
same,binding signal,ERF,"1.5 fold enrichment (6-mer frequency, TF over GST control)"
same,binding signal,ETV3L,"1.48 fold enrichment (6-mer frequency, TF over GST control)"
same,binding signal,ETS2,"1.67 fold enrichment (6-mer frequency, TF over GST control)"
same,binding signal,SPDEF,"1.47 fold enrichment (6-mer frequency, TF over GST control)"
same,binding signal,ETV7,"1.64 fold enrichment (6-mer frequency, TF over GST control)"
same,binding signal,ELF5,"1.78 fold enrichment (6-mer frequency, TF over GST control)"
same,binding signal,ETV3,"1.68 fold enrichment (6-mer frequency, TF over GST control)"
same,binding signal,ETV6,"1.85 fold enrichment (6-mer frequency, TF over GST control)"
